# Source: PubChem (National Center for Advancing Translational Sciences (NCATS))
# Marburg entry inh: Marburg virus entry inhibition. Marburg virus pseudotyped entry inhibition, cell reporter. Potency, µM (doses to about 37.8 µM), hits mostly inhibitors. 300,000 compounds, 1.8% hits; calls by dose curve; tested in HEK293 cells
# FMDV antiviral: antivirals against foot and mouth disease virus. FMDV antiviral cell-based qHTS. Potency, µM (top dose mostly 57.9 µM), actives largely listed as inhibitors. 410,000 compounds, 1.2% hits; calls by dose curve; tested in HEK293T cells; also: read-out not given here; nearly all actives have a fitted effect of over 45% in size
# HCMV inh: blocks human cytomegalovirus replication; activity change, negative = inhibition, % at 57.5 µM; HFF cells, HCMV-luciferase reporter, 72 h; active compounds read low; 410,000 compounds, 4.5% hits; in the data active = activity change below about -60%; inconclusive = no clear call, values can overlap the other calls; inactive = above about -39%
#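 Inhibition of viral replication was scored as loss of reporter luminescence in HFFs infected with HCMV-luciferase (MOI 1 PFU/cell) for 72 h; compounds tested at 2 doses, normalized to buffer and Salinomycin controls.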
# LASV entry inh: blocks Lassa virus binding to or entry into cells. Lassa virus pseudotype entry inhibition, cell reporter. Potency, µM (series often up to 37.9 µM), actives largely listed as inhibitors. 300,000 compounds, 1.2% hits; calls by dose curve; tested in HEK293 cells; also: nearly all actives have a fitted effect of over 50% in size
# A number is an active result; – = inactive; ? = inconclusive; · = not tested or not shown; + = active, no number. A selection: hits, their analogues and other compounds. The true share with any hit is near 6.2%.
SMILES,Marburg entry inh,FMDV antiviral,HCMV inh,LASV entry inh
Clc1ccccc1C(c1ccccc1)(c1ccccc1)n1ccnc1,15.8µM,?,-69.7,6.51µM
CCN1C(=O)/C(=C\C=C2/C=CC=CN2CC)SC1=S,–,–,–,–
COC(=O)Cc1c(CSc2ccccc2)oc2ccc(O)c(CN(C)C)c12,–,–,?,–
O=C(Nc1ccc(Cl)cc1)NN1CCCCCC1,–,–,–,–
O=Cc1ccc(N2Cc3ccccc3C2)cc1,1.3µM,–,–,?
Nc1nc(COc2ccc3ccccc3c2)cs1,–,·,–,–
CCCc1nc(C)c(-c2ccc(OC)c(OC)c2)c(=O)[nH]1,–,–,–,–
CCOc1ccc(CCNC(=O)c2ccc(OCc3c(C)noc3C)cc2)cc1OCC,?,?,-97,?
O=C(CC12CC3CC(CC(Br)(C3)C1)C2)Nc1nncs1,–,–,–,–
COCCN(CCOC)C(=S)Nc1ccccc1,–,–,–,–
CC(=O)NCCc1cc2ccc(C)c(C)c2[nH]c1=O,·,–,–,·
CCOC(=O)Cn1c(-c2ccccc2)nc2ccccc2c1=O,–,–,-95,–
O=C(CCCc1nc2ccccc2s1)Nc1nccs1,?,–,–,–
COc1ccc(N2CCN(C(=O)CCC(=O)N3CCOc4ccc(Cl)cc43)CC2)cc1,·,–,-99,·
COc1cccc(NC(=O)C2(S(=O)(=O)c3ccc(Cl)cc3)CC2)c1,–,–,–,–
Cc1ccc(CNC(=O)c2ccccc2NC(=O)c2nsc3ccccc23)cc1,·,–,-88,?
Cc1cccc2sc(N(CCCN(C)C)C(=O)c3sc4ccccc4c3Cl)nc12,?,?,–,–
O=C1CSc2ccc(C(=O)Nc3cccc(S(=O)(=O)Nc4ccc(Br)cc4)c3)cc2N1,·,–,-90.9,·
O=C(Nc1cccc(C(F)(F)F)c1)c1cc(-c2ccc(Cl)cc2)on1,–,–,–,–
CCCOC(=O)C(C)n1c(-c2ccccc2)nc2ccccc2c1=O (stereo not drawn),–,–,–,–
N=c1sccn1CC(=O)NCc1ccc(Cl)cc1Cl,13µM,–,–,–
N#C/C(=C/c1cn(-c2ccccc2)nc1-c1cccc(OCc2ccccc2)c1)C(=O)NCCCn1ccnc1,11.2µM,–,–,?
CCN(CC)S(=O)(=O)c1ccc(C)c(NC(=S)N2CCN(c3ccccn3)CC2)c1,?,–,–,10µM
CCOc1ccc(-n2c(SCc3cc(=O)oc4cc(C)c(C(C)C)cc34)nnc2-c2cccnc2)cc1,–,–,-80,–
CC1CCN(C(=O)CSCC(=O)O)CC1,–,–,–,–
SMILES,Marburg entry inh,FMDV antiviral,HCMV inh,LASV entry inh
Cc1cc(SCC(=O)OCC(=O)N(CCC#N)c2ccccc2)nc2ccccc12,–,–,?,–
O=C(Nc1ccc(OC(F)F)cc1)c1cc(S(=O)(=O)N2CCOCC2)ccc1N1CCCC1,–,–,–,–
O=C(CCC(=O)N1CCN(S(=O)(=O)c2ccccc2Cl)CC1)c1ccccc1,–,–,–,–
Cc1ccc(NC(=O)CCC(=O)N2Cc3ccccc3Oc3ncccc32)cc1Cl,·,–,–,–
COc1cc(C2c3cc4c(cc3C(OC(C)=O)[C@H]3COC(=O)C23)OCO4)cc(OC)c1OC (stereo partly drawn),·,–,·,·
Oc1ccc(/C=N/Nc2ccnc3cc(Cl)ccc23)cc1O,·,–,-60,·
COc1ccc(OC)c(NC(=O)COC(=O)/C=C/c2ccc(Cl)cc2)c1,–,–,–,–
Cc1ccc(NC(=O)C2CCN(S(=O)(=O)c3ccc4c(c3)CC(C)N4C(=O)C3CCC3)CC2)nc1 (stereo not drawn),?,?,-86,?
COc1cccc(-n2c(SCC(=O)Nc3ccc4c(c3)CCC4)nc3ccccc3c2=O)c1,?,–,-70.3,?
CCn1cc(C(=O)NC2CCCc3c2cnn3-c2cccc(C)c2C)cn1 (stereo not drawn),·,·,-99,·
COc1ccc(OC)c(Nc2nc(N)nc(CCl)n2)c1,–,?,-99.1,?
Cc1cc(SCC(=O)c2ccccc2)n2ncc(-c3ccccc3)c2n1,·,–,–,·
COc1ccc(C(=O)NC(C(=O)NCC2(N3CCCCC3)CCCCC2)C(C)C)cc1 (stereo not drawn),·,–,-76.4,·
CCCC1CCC(c2ccc(C(N)=O)cc2)CC1 (stereo not drawn),–,–,–,–
O=C(c1cc(S(=O)(=O)N2CCCC2)c[nH]1)N1CCN(c2cccc(Cl)c2)CC1,·,–,-101.6,–
O=C(c1cccc(S(=O)(=O)N2CCN(c3ccccc3)CC2)c1)N1CCCC(C(F)(F)F)C1 (stereo not drawn),?,?,-91,?
